Source: PubChem
GAA850 FXN act: activators of GAA850 frataxin (FXN) promoter. 360,000 compounds, 0.56% hits. activation, % at 6 µM. HEK293 lucGAA850 FXN promoter luciferase reporter, 24 h; percent of 10 µM SAHA response;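 active = activation above the average of all compounds screened plus 3 SD, cutoff fixed separately per campaign, cut at about 7.5% in these data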;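 also: 0% = DMSO wells and 100% = 10 µM SAHA wells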
ssDAF12 agonist: activates DAF-12 receptor from parasite S. stercoralis | HEK293 ssDAF-12/GRIP1 lit1-tk-luc reporter, luminescence; % of 3 µM dafachronic acid response | activation, % at 6.8 µM | 370,000 compounds, 1% hits | AID 652126;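 active = activation above the mean over all tested compounds plus 3 SD, cut at about 0.9% in these data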;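 also: 0% = DMSO-only wells and 100% = 3 µM delta7-dafachronic acid wells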
DAX1 inh-1: blocks DAX1 repression of SF-1 activated StAR promoter. HEK293T StAR-luciferase reporter, SF-1/DAX-1 repression relief. 370,000 compounds, 1.1% hits. AID 652010. inhibition, % at 6.8 µM;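 active = inhibition above the mean over all tested compounds plus 3 SD, cut at about 3.6% in these data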;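 also: 0% = DAX-1 cells with DMSO and 100% = cells lacking DAX-1 with DMSO; higher inhibition means more luminescence from relief of DAX-1 repression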
hgDAF-12 ag: activates the H. glycines DAF-12 receptor ligand-binding domain; HEK293 GAL4-hgDAF12 UAS-luciferase reporter, agonist luminescence; normalized to butyrate control; activation, % at 6.8 µM; 370,000 compounds, 1.8% hits; AID 687014;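 active = activation above a cutoff set at the mean of all screened compounds plus 3 SD, cut at about 10% in these data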;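 also: 0% = DMSO wells and 100% = sodium butyrate wells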
hcDAF12 agonist: activates DAF-12 receptor from parasite H. contortus; activation, % at 6.8 µM; 370,000 compounds, 1.4% hits; HEK293 hcDAF-12 lit1-tk-luc reporter, luminescence; 0% DMSO, 100% Δ7-dafachronic acid;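 active = activation above the mean of all tested compounds plus 3 SD, cut at about 5.5% in these data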;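 also: 100% = response to 3 µM Δ7-dafachronic acid high control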
DAX1 inh-2: inhibits human nuclear receptor DAX1 | P51843 | inhibition, % at 6.75 µM | HEK293 Gal4-DAX1 luciferase reporter, luminescence | 340,000 compounds, 0.99% hits;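 active = inhibition above the mean over all tested compounds plus 3 SD, cut at about 4.2% in these data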;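 also: 0% = DAX1-transfected cells with DMSO and 100% = empty-vector control cells with DMSO; inhibition shows as a rise in luminescence from relieved DAX1 repression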
Target sequence (P51843 207-470 limits assumed): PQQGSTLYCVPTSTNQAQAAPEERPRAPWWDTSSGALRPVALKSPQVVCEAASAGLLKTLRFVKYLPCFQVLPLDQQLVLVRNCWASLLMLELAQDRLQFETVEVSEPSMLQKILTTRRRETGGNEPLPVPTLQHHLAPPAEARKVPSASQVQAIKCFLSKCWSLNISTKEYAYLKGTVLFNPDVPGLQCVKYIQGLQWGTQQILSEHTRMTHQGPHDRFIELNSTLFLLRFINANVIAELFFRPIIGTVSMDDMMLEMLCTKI
An asterisk follows results filed as active; nt = not tested or not shown; ! = a repeat was not active. The list is not random: actives were taken first. Their share in the collection is about 4.5%.

SMILES | GAA850 FXN act | ssDAF12 agonist | DAX1 inh-1 | hgDAF-12 ag | hcDAF12 agonist | DAX1 inh-2
Nc1nc2c(C(=O)N3CCOCC3)nnn2c2ccccc12 | 4.2 | 0.1 | 0.7 | 4.8 | 1.6 | 6.2*
COc1ccc(CC(=O)OCC(=O)Nc2ccc(N3CCOCC3)cc2)cc1 | 0.5 | -0.7 | -1.0 | 3.3 | -0.6 | 1.6
COc1ccc2c(c1)S/C(=C\C(=O)c1ccncc1)N2C | 3.7 | -0.2 | 0.6 | 11.7* | 1.2 | 1.8
Cc1ccc(Cc2c(-c3ccccc3)nc3c(Cl)cc(C(F)(F)F)cn23)cc1 | nt | 1.7* | 0.6 | 2.0 | 2.3 | nt
COC(=O)CNC(=O)CSc1nc2sccc2c(=O)n1-c1ccccc1 | 0.6 | -1.3 | -0.2 | 1.5 | 1.3 | -0.2
CS(=O)(=O)c1ccc2nc(NC(=O)c3ccccc3)sc2c1 | 2.3 | 0.7 | 0.7 | 10.5* | 4.8 | 2.7
COc1ccc(/C=N/NC(=O)CCn2c3ccccc3c3ccccc32)cc1O | -4.8 | -1.6 | -1.7 | 3.5 | 0.0 | -1.6
CCCN=C(C)C1=C(O)c2ccccc2C1=O | 4.8 | -1.7 | 1.4 | 9.6 | 0.5 | 5.3*
COc1cc(-c2nc3ccccc3c(=O)n2N)cc(OC)c1OC | 1.4 | 5.7* | -0.6 | 2.7 | -1.4 | -1.6
O=C(Cc1ccccc1)Nc1ccc(F)cc1 | 4.1 | -0.3 | 0.1 | 0.8 | -0.9 | nt
Cc1ccc(NC(=O)c2cc(-c3cc(Cl)ccc3O)n[nH]2)cc1C | -0.3 | -0.5 | -0.1 | -0.3 | -0.2 | 2.2
Cc1ccsc1/C=N/Nc1ncc(Cl)cc1Cl | 1.7 | 0.1 | 3.2 | 11.2* | 3.5 | 1.4
C[C@H]1[C@H](N(Cc2ccccc2)Cc2ccccc2)CC[C@@]23CCCN2C(=O)CCC[C@@H]13 | nt | -1.4 | nt | -2.1 | -1.4 | nt
COc1ccc(C)cc1Nc1nc(-c2c[nH]c3ccccc23)cs1 | 2.3 | 0.1 | -0.8 | -3.2 | 5.8* | 0.8
CN(C)c1ccc(NC(=O)CN2CCc3ccccc3C2)cc1 | 6.8 | 0.2 | 0.5 | 4.8 | 5.7* | 0.1
Cn1c(N)c(C(=O)COC(=O)CSc2ccccc2)c(=O)n(C)c1=O | 4.0 | -0.8 | 0.2 | 0.6 | -1.9 | 8.5*
O=C(Nc1cccc2ccccc12)C(=O)C1C(=O)Nc2ccccc21 (stereo unspecified) | 2.0 | -0.1 | -0.2 | 2.5 | 6.1* | 0.1
C[N+](C)(C)CCOC(=O)CCC(=O)OCC[N+](C)(C)C | -0.3 | -0.7 | 0.6 | 11.1*! | -1.0 | -0.2
Cc1ccc(C)c(CC(=O)N2CCCC(c3cc(C(=O)NCc4cccnc4)no3)C2)c1 (stereo unspecified) | -0.2 | -1.6 | 0.1 | -2.2 | -1.4 | nt
O=C(NCc1ccco1)C1CCCN(S(=O)(=O)c2ccc([N+](=O)[O-])cc2)C1 (stereo unspecified) | nt | 0.0 | -0.3 | 0.6 | -1.4 | nt
COc1ccc(Cl)cc1C(=O)Nc1ccncc1 | 0.7 | -1.4 | 0.1 | 3.2 | -1.8 | -1.9
O=C(Cc1ccccc1)NNC(=O)Nc1ccc(Cl)c(Cl)c1 | -1.8 | -1.6 | 0.0 | -0.2 | -1.6 | -0.1
CC(CNC(=O)Cn1cnc2c(NCc3ccccc3)ncnc21)c1ccccc1 (stereo unspecified) | 0.4 | -0.5 | -1.6 | 0.1 | -0.5 | 0.2
COc1ccccc1Cc1c(-c2ccc(Cl)cc2)nc2c(C)cc(Br)cn12 | nt | -0.1 | -3.4 | 3.1 | 3.6 | nt
CCc1ccc(C(=O)NC(=S)Nc2ccc3c(c2)OCCO3)cc1 | 5.2 | 0.5 | 3.0 | 12.1* | 3.2 | 3.2
SMILES | GAA850 FXN act | ssDAF12 agonist | DAX1 inh-1 | hgDAF-12 ag | hcDAF12 agonist | DAX1 inh-2
CCOC(=O)Nc1nnc(-c2ccccc2OC)s1 | 2.5 | -0.5 | -0.2 | 4.2 | 5.8* | 0.0
CN(CCc1ccccc1)C(=O)c1cc2ccccn2n1 | nt | -0.5 | 1.0 | 7.2 | 1.5 | nt
COC(=O)[C@H]1[C@H]2C[C@@H]3c4[nH]c5cc(OC)ccc5c4CCN3C[C@H]2C[C@@H](OC(=O)c2cc(OC)c(OC)c(OC)c2)[C@@H]1OC | -7.5 | -0.9 | -0.1 | -3.9 | -1.1 | 0.0
CC(C)c1nnc(NC(=O)CCCC(=O)O)s1 | 0.6 | -0.9 | -0.1 | -0.4 | -0.2 | 0.2
CCOc1ccc2nc(Cl)c(C3CC(c4ccco4)=NN3S(=O)(=O)c3ccccc3)cc2c1 (stereo unspecified) | 1.9 | 1.4* | 0.2 | 2.3 | -1.2 | -0.8
Cc1cccc(C)c1NC(=O)C(c1cccc([N+](=O)[O-])c1)N(C)C(=O)c1ccccn1 (stereo unspecified) | -0.2 | 1.0* | -0.6 | -1.8 | -0.6 | 0.4
CCCc1nc2c3ccccc3ccn2c1Cc1ccc(OC)cc1C | nt | 1.0* | 0.5 | 1.3 | 2.6 | nt
COc1ccc(CCN=C(C)c2cc(C)c(C)cc2O)cc1OC | -1.0 | -1.0 | -0.5 | 3.5 | 0.7 | 2.5
CC(C)c1ccc(N=C2NN=C(c3cccs3)CS2)cc1 | 5.4 | -0.1 | 3.2 | 5.9 | 2.2 | 7.2*
Cc1sc(NC(=O)c2ccc(F)cc2)c(CN2CCCCCC2)c1C | 2.2 | 0.4 | 2.2 | 10.8* | 4.5 | 0.2
COc1cccc2c1OC1(CCN(C(C)C)CC1)N1N=C(c3cccnc3)CC21 (stereo unspecified) | 0.6 | -0.6 | 0.1 | 8.1 | 0.5 | 6.8*
CC1CCCN(Cc2csc(N)n2)C1 (stereo unspecified) | 0.6 | -1.2 | 1.5 | -1.9 | -0.1 | 1.0
C[C@H](CO)N1C[C@H](C)[C@@H](CN(C)C(=O)C2CC2)OCc2cn(nn2)CCCC1=O | nt | -1.2 | -0.3 | 1.8 | 0.8 | nt
COc1cc(O)c(C(C)=O)c(OC)c1 | -0.4 | -1.6 | -0.4 | -0.7 | -0.5 | 0.0
COc1ccc(-c2nc(CN3CCN(Cc4cccc(Cl)c4)CC3)c(C)o2)cc1 | 2.9 | -0.9 | -0.6 | 0.8 | -1.0 | 5.8*
COc1cccc([C@H]2NC(=O)C/C=C/[C@@H](C)[C@@H](c3cccc(OC)c3)NC(=O)C/C=C/[C@H]2C)c1 | nt | -1.7 | -0.9 | -0.4 | -1.9 | nt
O=c1c(-c2ccccc2)c[nH]n1-c1cccc([N+](=O)[O-])c1 | 3.2 | -0.6 | 1.8 | 2.6 | 0.8 | 8.3*
CCCCCN1CCCCC(NC(=O)c2ccccc2C)C1=O (stereo unspecified) | nt | -1.6 | -0.1 | 4.0 | -1.8 | nt
Cc1cc(Nc2cc(F)ccc2C)n2nc(C)nc2n1 | -0.2 | -1.4 | -0.2 | -0.8 | -0.5 | 3.3
COc1cc(/C=N/Nc2ccc(C(=O)O)cc2)cc(OC)c1OC | 6.1 | -0.8 | 2.3 | 2.7 | 3.2 | 4.3*
